# Assay outcomes (PubChem)
# TDP1 cell CPT: DT40-hTDP1 cell growth loss with CPT. hit rate 12% among 420,000. chicken DT40 Tdp1-/-;hTDP1 cells + 20 nM CPT, ATP luminescence, 48 h. Potency, µM (doses to about 46.2 µM), without a hit: at the top dose activity change, negative = growth inhibition, most hits filed as inhibitors; note: potency is the fitted concentration of half-maximal effect; nearly all actives have a fitted effect of over 55% in size
#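 Cell growth measured by CellTiter-Glo luminescence after a minimum 48 h, 37 C compound exposure with 20 nM CPT in Tdp1-knockout DT40 cells stably expressing hTDP1, seeded 400/well; qHTS titration format.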
# HT1080 IDH1KD tx: toxicity to HT-1080 IDH1 knockdown cells (counter line); Potency, µM (series often up to 46.1 µM), for the others: top-dose activity, negative = toxicity, actives largely listed as cytotoxic; AID 686971; HT-1080 IDH1 knockdown viability, ATP luminescence, 48 h; hit rate 2% among 360,000;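 note: potency is the fitted concentration of half-maximal effect; 0% = DMSO wells and -100% = cell-free medium wells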
#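 IDH1KD HT-1080 cells, 750/well, RPMI + 5% FBS; compound pinned after 2 h settling; 48 h, 37 °C; CellTiter-Glo luminescence; % activity normalised to DMSO and no-cell wells; curves fitted, classed by r2 and efficacy.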
# IL-1B inflam inh: inflammasome signaling inhibition, IL-1 beta readout; THP-1 LPS/ATP IL-1B secretion, AlphaLISA, 16 h; hits give low values; activity change, % at 57.5 µM; hit rate 4.7% among 360,000; AID 743279; in the data active = activity change below about -50%; inconclusive = mostly about -30% to -49%
#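 Secreted IL-1B measured by AlphaLISA bead assay after 16 h compound exposure of THP-1 cells; compounds (final up to 57.5 uM) added 1 h before LPS (250 ng/mL) and ATP (1.25 mM) stimulation; lower signal means less secretion.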
# HT1080NT lethal: kills 2HG-producing HT-1080-NT fibrosarcoma cells; HT-1080-NT fibrosarcoma viability, CellTiter-Glo ATP luminescence, 48 h; Potency, µM (series often up to 46.1 µM), for inactives: at the highest dose activity, negative = less viability, most hits filed as cytotoxic; hit rate 1.6% among 360,000; AID 686970;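 note: NT is the 2HG producing partner of a matched IDH1 knockdown line; potency is the fitted concentration of half-maximal effect; 0% = DMSO-treated cells and -100% = media-only wells without cells; nearly all actives have a fitted effect of over 55% in size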
#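 Compounds were tested in concentration-response format on HT-1080-NT cells for 48 hours at 37 degrees C. Cell viability came from CellTiter-Glo luminescence; curves were classified by r2, response magnitude and activity.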
# DT40 TDP1 no CPT: qHTS for Inhibitors of human tyrosyl-DNA phosphodiesterase 1 (TDP1): qHTS in cells in absence of CPT. DT40 Tdp1-/- hTDP1 cells, no CPT, ATP luminescence, 48 h. Potency, µM (titrated, usually from 46.2 µM), for the others: at the top dose activity change, negative = growth inhibition, hits mostly inhibitors. hit rate 15% among 420,000; note: potency is the fitted concentration of half-maximal effect; nearly all actives have a fitted effect of over 55% in size
#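 Seeded 400 DT40-hTDP1 cells/well (vehicle DMSO, no 20 nM CPT); pinned compounds; ≥48 hr at 37 °C; CellTiter-Glo luminescence as viability measure.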
# Numbers without * were called inactive; i = inactive; ? = inconclusive; . = no result given; ! = not active in a repeat; [ ] = dose if it differs, or a comment. Sampled rows, rich in hits. Any-hit rate of the full collection: about 19%. Unless noted, calls come from the whole dose curve; as a rule, active = well fitted curve in the direction sought with a large enough effect; inconclusive = small, poorly fitted or top-dose-only effect, or another doubt; inactive = no such curve, though single readings can be large; an effect the other way counts as inactive or inconclusive. Unless noted, % is set by controls: 0 for no effect and ±100 for the full control effect.
SMILES,TDP1 cell CPT,HT1080 IDH1KD tx,IL-1B inflam inh,HT1080NT lethal,DT40 TDP1 no CPT
C=CCn1c(=N)n(CC(=O)c2ccc(Br)cc2)c2ccccc21,?,?,-83*,?,?
O=C(Nc1ccc(Cl)cc1)N1CCC(c2nc(-c3ccc(F)cc3)no2)CC1,10µM*,?,?,?,11µM*
COc1ccc(NC(=O)Nc2ccc(O)c3ccccc23)cc1,5.8µM*,-10%,0,-26%,13µM*
CCCCCNC1=CC(=O)CC(c2ccccc2)C1 (configuration not stated),?,-11%[9.24 µM],-3,?,18µM*
Cc1cc(-c2ccc(S(=O)(=O)NCc3ccc(Cl)cc3)cc2)on1,?,5%,5,-2%,?
O=C(NCc1csc(-c2ccccc2)n1)c1ccco1,-18%,-1%,-11,2%,-21%
COc1cccc(C(=O)/C=C2\Sc3ccccc3N2C)c1,?,-14%,-77*,-8%,?
CN1C(=O)[C@H]2[C@@H](c3ccc(C(F)(F)F)cc3)N[C@]3(CCCN(Cc4cccn4C)C3=O)[C@H]2C1=O,23µM*,0%,-19,-4%,16µM*
O=C(CSc1cccc[n+]1[O-])N1CCCCCC1,-7%,1%,-10,24%,0%
O=C(CCl)N(c1ccccc1)c1ccccc1,2.1µM*,5.2µM*,-108*,6.5µM*,1.8µM*
COc1ccc(C2CC23N=C(c2ccccc2)OC3=O)cc1 (configuration not stated),18µM*,-4%,?,-1%,?
Cc1cccc(Cl)c1NC(=O)N1CCN(c2ccnc3cc(Cl)ccc23)CC1,?,-18%,-11,-2%,13µM*
Cc1ccc(-c2nc3sc(C#N)c(N)n3c(=O)c2C#N)cc1,-1%,4%,33,2%,-3%
Cc1ccccc1-c1nc(SCc2cccnc2)c2c(=O)n(C)c(=O)n(C)c2n1,3%,16%,37,13%,-24%
CCOc1ccc(C(=O)NCC(c2ccco2)N2CCOCC2)cc1 (configuration not stated),-16%,2%,2,5%,-6%
CCOC(=O)c1c(NC(=O)c2cccs2)sc2c1CC(C)(C)OC2,?,-20%,?,-18%,26µM*
O=C(CCl)N1CCN(CC(=O)N2CCCC2)CC1,4%,-3%,?,1%,0%
O=[N+]([O-])c1ccc(Oc2ccc(/C=N/O)cc2)nc1,-17%,-15%,-17,-7%,-10%
Cc1occc1C(=O)Nc1ccccc1C#N,-7%,18%,?,1%,3%
CC(Sc1nc2ccccc2c(=O)n1CC1CCCO1)C(=O)Nc1ccc(S(N)(=O)=O)cc1 (configuration not stated),-11%,12%,-7,-5%,-29%
COc1ccc(NC(=O)C(c2ccc(OC)cc2)N(C)C(=O)Cc2cccs2)cc1 (configuration not stated),23µM*!,-3%,?,-2%,-29%
CC(=O)c1ccccc1NC(=O)COC(=O)CSCC(=O)Nc1cc(C)on1,3%,-4%,18,2%,-1%
COc1ccccc1-c1nnc(C2CCN(S(=O)(=O)c3ccc(F)c(C)c3)CC2)o1,15µM*,.,.,.,?
Cc1cc(C)c2cc(CN(CCO)C(=O)NC3CCCCC3)c(=O)[nH]c2c1,6%,-4%,-52*,-2%,7%
COc1ccc(NC(=O)CSC2=Nc3ccccc3C3=NC(CC(=O)NCCc4ccccc4)C(=O)N23)cc1 (configuration not stated),-17%,.,.,.,-14%
SMILES,TDP1 cell CPT,HT1080 IDH1KD tx,IL-1B inflam inh,HT1080NT lethal,DT40 TDP1 no CPT
Cc1ccc(C(=O)N2CCC(n3nccc3NC(=O)C3CCOC3)CC2)cc1 (configuration not stated),14%,10%,-8,?,6%
FC(F)(F)c1ccc(Nc2nnnc3ccccc23)cc1,?,3%,-2,19%,3.7µM*
CCOc1ccc(C(=O)Nc2c(C(=O)Nc3ccccc3F)oc3ccccc23)cc1OCC,-29%,.,.,.,-11%
CC[n+]1ccc(/C=C/c2ccc(N(C)C)cc2)c2ccccc21,0.073µM*,1.3µM*,-106*,?,0.0065µM*
O=C(Cc1ccc([N+](=O)[O-])cc1)Nc1cccc(C(F)(F)F)c1,?,0%,-6,-2%,?
COc1ccc(CNC(=O)Cn2cnc3c(NCc4ccccc4)ncnc32)cc1,10µM*,16µM*,65,15µM*,5.8µM*
COc1cc(C)ccc1S(=O)(=O)NC1CC(C)(C)NC(C)(C)C1,-11%,4%,-6,-3%,-7%
COc1ccc(C2=C(C)C(N3CCC(C(=O)Nc4ccc(F)cc4C)CC3)=NS2(=O)=O)cc1,-24%,.,.,.,-15%
O=C(O)CSCC(=O)N1CCN(c2ccnc3cc(Cl)ccc23)CC1,3%,8%,1,6%,8%
COc1ccc(N(CC(=O)NCc2ccc(C)cc2)S(=O)(=O)c2ccccc2[N+](=O)[O-])c(OC)c1,?,-5%,?,0%,23µM*
COc1ccc(C(=O)Nc2ccc(Cl)cc2C(=O)NCc2ccco2)cc1,5.2µM*,-2%,25,-28%,6.5µM*
O=C(c1ccco1)N1CCN(c2ncnc3c2nnn3Cc2ccccc2Cl)CC1,?,-17%,-24,2%,23µM*
CC(=O)c1ccc(O)c(CSC2=NCCS2)c1,19%,-4%,0,-4%,-23%
COc1ccc(N(C=O)C(C(=O)Nc2c(C)cccc2C)c2ccccc2)cc1 (configuration not stated),?,2%,-26,-5%,?
CC(Sc1ncnc2sccc12)C(=O)Nc1ccc(C(N)=O)cc1 (configuration not stated),8%,0%,-9,6%,13%
Cc1ccc(NC(=O)CSc2n[nH]c(-c3ccco3)n2)cc1,0%,18%,6,21%,-9%
CCOC(=O)CC(NS(=O)(=O)c1ccc2[nH]c3c(c2c1)CCCC3)c1ccccc1Cl (configuration not stated),18µM*,.,.,.,?
Cn1c(SSc2ccc(-c3cccnc3)n2C)ccc1-c1cccnc1,?,12µM*,-98*,10µM*,?
